The panel holds about 79,000 compounds, 15% with a hit somewhere; the sample as a whole holds those more often. A number with no mark means an inactive call. Cut-off read from the data, not from the text of the source: active = growth inhibition above about 70%; inactive = the rest.

One assay in a line: NCI Yeast Anticancer Drug Screen. Data for the cln2 rad14 strain (AID 165).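 Note: 0% = growth equal to vehicle treated cultures.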 Conditions: S. cerevisiae cln2 rad14 strain, at 50.0 µM, active compounds read high. The procedure, abridged: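 The screen exposed genetically defined yeast (cln2 rad14) to test compounds and scored growth inhibition relative to vehicle-treated controls.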
Regarding `CCCCCCCCCCCCCCCC(=O)OCC(=O)O`, the growth inhibition is 10.3%.
Same read-out and setting: next, `COc1ccc(NC(=O)NCc2ccc(C)cc2)cc1`: -5.5%.
Turning to `COc1ccc2c(=O)cc[nH]c2c1OC`, the growth inhibition is -23.9%.
Same read-out and setting: next, `CCOC(=O)C(CN)c1ccccc1` (stereo not given): -32.9%; `O=C1c2c(F)c(F)c(F)c(F)c2SC2=Nc3cccc4cccc(c34)N12`: -14.5%; `N=c1sc(N2CCOCC2)nn1CC(=O)c1ccccc1`: 4.35%.
The same measure, in the same setting: the figure for `O=Cc1ccc(-c2ccc(S(=O)(=O)O)cc2)o1` is 25.8%; for `COc1ccc(/C=N/NC(=O)NCCCN(C)C)cc1` it is -5%; for `NC(CCOCCP(=O)(O)CCC1C=CC=CC1)C(=O)O` (stereo not given) it is 5.6%.
As for `COc1cccc(N2C(Cl)C(=O)C2c2c[nH]c3ccccc23)c1` (stereo not given), the growth inhibition is -23.1%.
The same measure, in the same setting: the figure for `O=C(COc1ccc(Cl)cc1Cl)Nc1ccc2ccccc2c1S(=O)(=O)O` is -5.95%.
Still for that read-out and setting: the figure for `c1ccc(C2OCC(OC3CCCCO3)CO2)cc1` (stereo not given) is -5.1%.
Turning to `N#Cc1cnn2ccn(C3OC(CO)C(O)C3O)c12` (stereo not given), the growth inhibition is -22.6%.
On the same count and under the same terms, the figure for `COC(=O)c1cc(C)c2c3ccccc3n(C)c2c1C(=O)OC` is -1.5%.
Still for that read-out and setting: the figure for `CN(C)c1ccc(C(=Cc2ccccc2)c2ccc(N(C)C)cc2)cc1` is -63.6%.
The same measure, in the same setting: the figure for `CCCCCCCCCCCCCCCCCCOC(=O)C1CCCN1` (stereo not given) is 3.15%; for `N#C/C(=C\NC(=S)NCc1ccccc1)c1nc2ccccc2s1` it is 43.3%; for `O=C(CCCO)c1nc2ccccc2s1` it is -8.55%.
Take `COc1ccc2c(=O)c(Cc3c[nH]c4ccccc34)coc2c1`: the growth inhibition is -35.6%.
On the same count and under the same terms, next, `O=[N+]([O-])c1ccc(-c2ccncc2)cc1`: 20.6%; `Cc1ccc(C2OC(N)=C(O)C2=O)cc1` (stereo not given): -26.4%.
Same read-out and setting: the figure for `C=CC1C(=O)N(C)[C@H](C(C)(C)C)N1C(=O)c1ccccc1` (stereo not given in full) is -18.9%.
Still for that read-out and setting: next, `CN1c2ccccc2N(C)C2C1N(C)c1ccccc1N2C` (stereo not given): -1.8%.
On to `O=C(O)Cc1cc(I)c(Oc2ccc(O)cc2)c(I)c1`, for which the growth inhibition is 15.2%.
For the molecule `COC(=O)C1(CC(=O)/C=C/c2ccccc2)NC(=S)NC(=O)C1C#N` (stereo not given), the growth inhibition is 10.1%.
Consider `Cc1[nH]nc(N)c1C(N)=O`, for which the growth inhibition was 1.2%.
On the same count and under the same terms, next, `O=C1CSC(c2cccc(C(F)(F)F)c2)N1c1nncs1` (stereo not given): 7.95%.
On the same count and under the same terms, the figure for `CC(=O)OCCN(C)C` is 8.5%.
The same measure, in the same setting: next, `Cc1cc(C)c(C(C)(C)O)c(C)c1`: 22.4%; `N.N.N.N.N.O=C([O-])c1nn[n-]n1.[Cl-].[Co+3]`: 23.4%; `O=[N+]([O-])c1ccc(-c2ccc([N+](=O)[O-])cc2)cc1`: -38.5%.
On to `O=C1CSC=NN1c1ccccc1`, for which the growth inhibition was -9.75%.
For `CCC(CC)(CO)CO`, the growth inhibition was 16.1%.
Consider `c1ccc(C(SN=C2CCCCC2)(c2ccccc2)c2ccccc2)cc1`, for which the growth inhibition is 10.9%.
As to `COC(=O)CC1(C(=O)OC)Nc2ccccc2C(=O)O1` (stereo not given), the growth inhibition is -11.1%.
Same read-out and setting: the figure for `CCOC(=O)CN/N=C(\N)CSS(=O)(=O)O` is 13.3%; for `O=C(Nc1ccccc1)C1CC2C=CC1C2` (stereo not given) it is -3.9%; for `COc1ccc(CCNC(=O)CCc2ccccc2CO)cc1OC` it is -5.9%.
On the same count and under the same terms, the figure for `Cc1cn(C2CC(N=[N+]=[N-])C(CO)O2)c(=O)[nH]c1=O` (stereo not given) is 14.1%.
The same measure, in the same setting: the figure for `COc1ccccc1NC(=O)NCCN1CCCC1` is -8.9%.

Another assay in a line: NCI Yeast Anticancer Drug Screen. Data for the bub3 strain (AID 167). To be noted: S. cerevisiae bub3 mutant strain, at 50.0 µM, active compounds read high. Summed up:
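In this screen, a yeast mutant lacking normal mitotic checkpoint function is challenged with compound. Relative growth versus vehicle gives the inhibition value.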
Take `CCCCCCCCCCCCCCCC(=O)OCC(=O)O`: the growth inhibition is 15.2%.
The same measure, in the same setting: the figure for `COc1ccc(NC(=O)NCc2ccc(C)cc2)cc1` is 7.85%; for `COc1ccc2c(=O)cc[nH]c2c1OC` it is 9.1%.
For `CCOC(=O)C(CN)c1ccccc1` (stereo not given), the growth inhibition was -1.25%.
Still for that read-out and setting: the figure for `O=C1c2c(F)c(F)c(F)c(F)c2SC2=Nc3cccc4cccc(c34)N12` is -4.25%; for `N=c1sc(N2CCOCC2)nn1CC(=O)c1ccccc1` it is -17.1%.
On the same count and under the same terms, the figure for `O=Cc1ccc(-c2ccc(S(=O)(=O)O)cc2)o1` is 3.55%.
On to `COc1ccc(/C=N/NC(=O)NCCCN(C)C)cc1`, for which the growth inhibition is -23.9%.
Still for that read-out and setting: next, `NC(CCOCCP(=O)(O)CCC1C=CC=CC1)C(=O)O` (stereo not given): -21.3%.
Still for that read-out and setting: the figure for `COc1cccc(N2C(Cl)C(=O)C2c2c[nH]c3ccccc23)c1` (stereo not given) is -28.9%.
On the same count and under the same terms, next, `O=C(COc1ccc(Cl)cc1Cl)Nc1ccc2ccccc2c1S(=O)(=O)O`: 8.4%.
In the case of `c1ccc(C2OCC(OC3CCCCO3)CO2)cc1` (stereo not given), the growth inhibition was -9.45%.
The same measure, in the same setting: next, `N#Cc1cnn2ccn(C3OC(CO)C(O)C3O)c12` (stereo not given): -5.45%.
On the same count and under the same terms, the figure for `COC(=O)c1cc(C)c2c3ccccc3n(C)c2c1C(=O)OC` is -9.9%; for `CN(C)c1ccc(C(=Cc2ccccc2)c2ccc(N(C)C)cc2)cc1` it is 0.8%; for `CCCCCCCCCCCCCCCCCCOC(=O)C1CCCN1` (stereo not given) it is 12.4%.
Still for that read-out and setting: the figure for `N#C/C(=C\NC(=S)NCc1ccccc1)c1nc2ccccc2s1` is 30.5%; for `O=C(CCCO)c1nc2ccccc2s1` it is 11.8%; for `COc1ccc2c(=O)c(Cc3c[nH]c4ccccc34)coc2c1` it is 9.85%.
As for `O=[N+]([O-])c1ccc(-c2ccncc2)cc1`, the growth inhibition was -18.1%.
As to `Cc1ccc(C2OC(N)=C(O)C2=O)cc1` (stereo not given), the growth inhibition is 1.85%.
Same read-out and setting: the figure for `C=CC1C(=O)N(C)[C@H](C(C)(C)C)N1C(=O)c1ccccc1` (stereo not given in full) is 2%; for `CN1c2ccccc2N(C)C2C1N(C)c1ccccc1N2C` (stereo not given) it is -19.9%.
Still for that read-out and setting: next, `O=C(O)Cc1cc(I)c(Oc2ccc(O)cc2)c(I)c1`: -9.5%; `COC(=O)C1(CC(=O)/C=C/c2ccccc2)NC(=S)NC(=O)C1C#N` (stereo not given): -19.9%.
`Cc1[nH]nc(N)c1C(N)=O`: the growth inhibition is 0.85%.
Regarding `O=C1CSC(c2cccc(C(F)(F)F)c2)N1c1nncs1` (stereo not given), the growth inhibition is 16.6%.
Take `CC(=O)OCCN(C)C`: the growth inhibition is -19.4%.
Same read-out and setting: next, `Cc1cc(C)c(C(C)(C)O)c(C)c1`: -1.65%.
`N.N.N.N.N.O=C([O-])c1nn[n-]n1.[Cl-].[Co+3]`: the growth inhibition is 3.75%.
Still for that read-out and setting: next, `O=[N+]([O-])c1ccc(-c2ccc([N+](=O)[O-])cc2)cc1`: 22.6%; `O=C1CSC=NN1c1ccccc1`: 5.75%; `CCC(CC)(CO)CO`: -0.55%.
On the same count and under the same terms, the figure for `c1ccc(C(SN=C2CCCCC2)(c2ccccc2)c2ccccc2)cc1` is -1.2%; for `COC(=O)CC1(C(=O)OC)Nc2ccccc2C(=O)O1` (stereo not given) it is -11.1%; for `CCOC(=O)CN/N=C(\N)CSS(=O)(=O)O` it is 9.65%.
Same read-out and setting: the figure for `O=C(Nc1ccccc1)C1CC2C=CC1C2` (stereo not given) is -7.3%; for `COc1ccc(CCNC(=O)CCc2ccccc2CO)cc1OC` it is -39.2%.
Take `Cc1cn(C2CC(N=[N+]=[N-])C(CO)O2)c(=O)[nH]c1=O` (stereo not given): the growth inhibition is 0.05%.
For `COc1ccccc1NC(=O)NCCN1CCCC1`, the growth inhibition is 9.45%.

(Values after PubChem BioAssay (NCI).)
